Experimental data published in PubChem BioAssay.
The source made the active and inactive calls. Unless noted, the rule behind the calls is not given here.

Experiments:
[1] = system: Wnt5a (protein binding on small-molecule microarray); assay: Wnt5a binders on small-molecule microarray, primary screen, biophysical, 635/667 nm fluorescence (AID 1142); conditions: 635 nm fluorescence, higher = more signal;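 note: fluorescence read at 667 nm with signal to noise per printed feature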
[2] = cell viability in Huh7 cells, primary screen, cytotoxicity control for HCV replication inhibitor project, CellTiter-Glo luminescence, basal, 48 h (AID 1143); conditions: Huh7 HCV replicon, higher = more signal, called active from +8 up or from −8 down;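 note: Huh7 hepatoma cells carrying a hepatitis C replication reporter with no stimulus; test concentration not given here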
[3] = P. aeruginosa biofilm formation inhibitors, primary screen, PAO1 strain, BacTiter-Glo luminescence, LB-PBS (AID 1144); conditions: 12 h, higher = more signal
[4] = CREB reporter modulators without forskolin, primary screen, cell-based, PC12, CRE-LacZ reporter, unstimulated (AID 1145); conditions: no forskolin, luminescence, 4.5 h, higher = more signal, called active from +8 up or from −8 down
[5] = CREB reporter modulators under forskolin, primary screen, cell-based, PC12, CRE-LacZ reporter, forskolin-stimulated (AID 1146); conditions: luminescence, 4.5 h, higher = more signal, called active from +8 up or from −8 down;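 note: PC12 cells with 6xCRE LacZ reporter stimulated by forskolin 10 µM; beta-galactosidase reporter signal reflecting CREB driven transcription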
[6] = biological target: Streptavidin (Streptomyces avidinii) (UniProt P22629); assay: streptavidin binders on small-molecule microarray, primary screen, artefact control for SMM compound annotation, biophysical, 635/667 nm fluorescence (AID 1147); conditions: streptavidin binding, higher = more signal;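 note: signal reflects streptavidin binding to arrayed compounds as a control protein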
Sequence of Streptavidin (Streptomyces avidinii) (P22629 whole entry, looked up): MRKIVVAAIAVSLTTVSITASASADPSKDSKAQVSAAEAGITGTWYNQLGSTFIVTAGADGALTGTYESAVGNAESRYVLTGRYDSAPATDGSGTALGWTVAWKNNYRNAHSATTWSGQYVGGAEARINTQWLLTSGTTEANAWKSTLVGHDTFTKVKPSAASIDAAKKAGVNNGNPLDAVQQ

[7] = small-molecule binders of probe aInhba, primary screen, biochemical, small-molecule microarray, 635/667 nm fluorescence (AID 1148); conditions: higher = more signal;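 note: score merges 667nm spot fluorescence with signal-to-noise for antibody binding to printed compounds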
Torsin-1A (Homo sapiens) [8] = biological target: Torsin-1A (Homo sapiens) (UniProt O14656); assay: torsin A binders from cell lysate, primary screen, small-molecule microarray, wild-type, 635/667 nm (AID 1149); conditions: COS7 hTOR1A-WT lysate, 635 nm fluorescence, higher = more signal
Sequence of Torsin-1A (Homo sapiens) (O14656 whole entry, looked up): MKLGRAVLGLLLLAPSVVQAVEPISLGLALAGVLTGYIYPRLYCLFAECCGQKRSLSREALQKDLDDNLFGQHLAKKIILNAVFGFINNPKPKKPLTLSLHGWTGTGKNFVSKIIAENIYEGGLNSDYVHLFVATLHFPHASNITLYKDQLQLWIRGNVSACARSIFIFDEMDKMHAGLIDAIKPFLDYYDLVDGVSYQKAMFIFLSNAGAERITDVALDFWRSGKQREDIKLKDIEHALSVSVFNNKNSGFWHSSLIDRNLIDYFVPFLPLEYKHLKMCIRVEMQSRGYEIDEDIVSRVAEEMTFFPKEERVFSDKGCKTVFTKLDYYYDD

Torsin-1A (Homo sapiens) [9] = biological target: Torsin-1A (Homo sapiens) (UniProt O14656); assay: small-molecule binders of mutant TOR1A in lysate, primary screen, cell lysate, small-molecule microarray, COS7 lysate, 635/667 nm fluorescence (AID 1150); conditions: COS7 hTOR1A mutant lysate, 635 nm fluorescence, higher = more signal;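 note: score pools 667 nm emission and signal to noise measuring lysate protein binding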
[10] = system: Sonic hedgehog protein (Shh); assay: small-molecule binders of Shh protein, primary screen, biochemical, small-molecule microarray, 635/667 nm fluorescence (AID 1151); conditions: small-molecule microarray binding, 635 nm fluorescence; higher = more signal;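 note: Shh protein binding to compounds spotted on small-molecule microarray slides; score combines spot fluorescence intensity with signal-to-noise across triplicate slides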
[11] = E. coli DRC41 culture turbidity changes, primary screen, E. coli filamentation inducer project, strain DRC41, OD650, 48 h (AID 1152);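 note: E. coli MC1000 strain DRC41 lacking acrAB efflux pump and sulA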; conditions: E. coli DRC41 (acrAB sulA), higher = more signal, called active from +8 up or from −8 down
[12] = small-molecule binders of probe aLefty1, primary screen, biochemical, small-molecule microarray, 635/667 nm fluorescence (AID 1153); conditions: higher = more signal;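 note: score merges spot fluorescence with signal-to-noise ratio from the scanned slide images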
[13] = PSAC antagonists in infected red cells, primary screen, cell-based, P. falciparum Indochina, OD700, 1 h (AID 1154); conditions: P. falciparum Indochina infected RBC osmotic lysis, higher = more signal, called active from +8 up or from −8 down
[14] = PSAC antagonists in infected red cells, primary screen, cell-based, P. falciparum Indochina, OD700, 2 h (AID 1155);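 note: lysis reports solute entry through the parasite surface anion channel PSAC; channel blockers reduce lysis of infected cells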; conditions: P. falciparum Indochina infected erythrocytes, osmotic lysis OD700; higher = more signal, called active from +8 up or from −8 down
[15] = osmotic lysis modulators in infected erythrocytes, primary screen, PSAC antagonist project, cell-based, P. falciparum Indochina, OD700, 3 h (AID 1156); conditions: higher = more signal, called active from +8 up or from −8 down
[16] = PSAC antagonists in infected red cells, primary screen, cell-based, P. falciparum Indochina, OD700, 18 h (AID 1157); conditions: P. falciparum Indochina infected erythrocytes, osmotic lysis OD700, 18 h; higher = more signal, called active from +8 up or from −8 down
[17] = modulators of S6 phosphorylation in cells, primary screen, cell-based, A549, cytoblot, luminescence, serum-stimulated (AID 1158); conditions: A549 phospho-S6 cytoblot, 5 h, higher = more signal;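 note: serum-stimulated A549 lung adenocarcinoma cells; signal is phosphorylated S6 detected by cytoblot immunostaining with HRP secondary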
[18] = biological target: NADPH oxidase 2 (Homo sapiens) (UniProt P04839); assay: NOX2-dependent H2O2 signal modulators, primary screen, NOX inhibitor project, cell-based, HEK293-NOX2, PMA-stimulated, Amplex Red fluorescence (AID 1159); conditions: 45 min, higher = more signal, called active from +8 up or from −8 down; note: test concentration not given here
Sequence of NADPH oxidase 2 (Homo sapiens) (P04839 whole entry, looked up): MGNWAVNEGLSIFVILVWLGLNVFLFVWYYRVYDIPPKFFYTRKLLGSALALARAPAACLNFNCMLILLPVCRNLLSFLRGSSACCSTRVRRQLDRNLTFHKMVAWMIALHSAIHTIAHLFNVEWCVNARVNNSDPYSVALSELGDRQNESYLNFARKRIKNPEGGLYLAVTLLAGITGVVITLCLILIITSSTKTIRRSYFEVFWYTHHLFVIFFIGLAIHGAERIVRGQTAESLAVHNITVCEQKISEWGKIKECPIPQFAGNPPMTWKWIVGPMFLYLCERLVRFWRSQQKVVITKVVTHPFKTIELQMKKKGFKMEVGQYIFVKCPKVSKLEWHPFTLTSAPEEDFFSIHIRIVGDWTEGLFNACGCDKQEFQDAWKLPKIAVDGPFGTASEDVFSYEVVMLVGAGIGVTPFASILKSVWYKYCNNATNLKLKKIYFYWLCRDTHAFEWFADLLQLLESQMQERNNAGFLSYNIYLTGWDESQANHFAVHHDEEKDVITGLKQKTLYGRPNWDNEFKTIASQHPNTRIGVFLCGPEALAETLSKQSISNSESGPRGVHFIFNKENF

[19] = biological target: NADPH oxidase 4 (Homo sapiens) (UniProt Q9NPH5); assay: NOX4-dependent H2O2 signal modulators, primary screen, NOX inhibitor project, cell-based, HEK293-NOX4, tetracycline-induced, Amplex Red fluorescence (AID 1160); conditions: 45 min, higher = more signal, called active from +8 up or from −8 down
Sequence of NADPH oxidase 4 (Homo sapiens) (Q9NPH5 whole entry, looked up): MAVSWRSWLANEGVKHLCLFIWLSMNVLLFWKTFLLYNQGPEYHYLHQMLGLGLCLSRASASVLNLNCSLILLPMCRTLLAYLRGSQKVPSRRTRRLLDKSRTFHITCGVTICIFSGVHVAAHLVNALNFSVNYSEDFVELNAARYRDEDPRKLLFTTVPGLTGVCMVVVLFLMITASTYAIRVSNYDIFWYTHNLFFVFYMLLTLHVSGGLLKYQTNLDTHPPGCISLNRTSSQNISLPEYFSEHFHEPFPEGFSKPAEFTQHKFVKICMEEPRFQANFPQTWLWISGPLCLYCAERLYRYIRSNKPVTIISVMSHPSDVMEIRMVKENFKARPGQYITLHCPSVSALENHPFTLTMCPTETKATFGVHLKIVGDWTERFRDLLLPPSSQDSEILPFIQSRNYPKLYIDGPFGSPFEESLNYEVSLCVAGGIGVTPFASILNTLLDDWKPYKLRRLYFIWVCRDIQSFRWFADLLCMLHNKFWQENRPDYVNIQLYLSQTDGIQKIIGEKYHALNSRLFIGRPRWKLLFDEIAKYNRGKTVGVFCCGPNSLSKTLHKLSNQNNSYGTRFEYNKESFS

[20] = biological target: NADPH oxidase 5 (Homo sapiens) (UniProt Q96PH1); assay: NOX5-dependent H2O2 signal modulators, primary screen, NOX inhibitor project, cell-based, HEK293-NOX5, Amplex Red fluorescence (AID 1161); conditions: HEK293-NOX5, ionomycin, 45 min, higher = more signal
Sequence of NADPH oxidase 5 (Homo sapiens) (Q96PH1 whole entry, looked up): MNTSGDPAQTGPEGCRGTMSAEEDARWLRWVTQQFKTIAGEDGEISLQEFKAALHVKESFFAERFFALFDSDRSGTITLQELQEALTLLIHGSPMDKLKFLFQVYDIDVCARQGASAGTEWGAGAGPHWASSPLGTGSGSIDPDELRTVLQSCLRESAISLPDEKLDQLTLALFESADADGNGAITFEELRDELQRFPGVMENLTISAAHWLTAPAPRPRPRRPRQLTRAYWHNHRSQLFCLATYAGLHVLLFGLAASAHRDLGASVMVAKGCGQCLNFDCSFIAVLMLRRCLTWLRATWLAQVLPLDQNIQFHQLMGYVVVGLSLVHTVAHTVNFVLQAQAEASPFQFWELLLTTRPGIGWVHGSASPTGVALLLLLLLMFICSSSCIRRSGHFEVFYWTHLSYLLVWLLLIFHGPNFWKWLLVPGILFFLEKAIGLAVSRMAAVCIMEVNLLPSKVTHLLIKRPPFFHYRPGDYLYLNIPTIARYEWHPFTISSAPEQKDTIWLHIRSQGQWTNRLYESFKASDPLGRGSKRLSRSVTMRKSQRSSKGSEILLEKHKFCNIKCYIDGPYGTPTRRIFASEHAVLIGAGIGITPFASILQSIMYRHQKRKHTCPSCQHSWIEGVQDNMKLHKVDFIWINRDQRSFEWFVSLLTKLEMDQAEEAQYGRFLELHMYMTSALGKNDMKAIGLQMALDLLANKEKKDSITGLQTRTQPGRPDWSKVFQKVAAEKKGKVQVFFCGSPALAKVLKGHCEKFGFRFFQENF

Compound | composite z-score [1] | z-score [2] | z-score [3] | z-score [4] | z-score [5] | composite z-score [6] | composite z-score [7] | composite z-score (Torsin-1A (Homo sapiens) [8]) | composite z-score (Torsin-1A (Homo sapiens) [9]) | composite z-score [10] | z-score [11] | composite z-score [12] | z-score [13] | z-score [14] | z-score [15] | z-score [16] | z-score [17] | z-score [18] | z-score [19] | z-score [20]
N[C@@H](Cc1ccccc1)C(=O)NCc1cn(Cc2ccccc2)nn1 | -0.0432 | 0.609 (inactive) | 0.391 (inactive) | 0.381 (inactive) | -0.644 (inactive) | 0.0584 | 0.0464 | 1.14 | 0.186 | 0.822 | 0.676 (inactive) | 0.397 | -0.39 (inactive) | 0.262 (inactive) | -0.0107 (inactive) | -0.0074 (inactive) | 0.0064 | 0.64 (inactive) | 0.359 (inactive) | 0.255
CC(C)c1ccc(NN2C(C(O)c3ccc(F)cc3)C=CC3C(=O)N(c4ccccc4)C(=O)C32)cc1 (stereo not given) | 0.306 | -0.953 (inactive) | -1.63 (inactive) | 0.812 (inactive) | 0.3 (inactive) | 1.7 | 0.324 | -0.448 | 0.0626 | -0.0155 | -0.601 (inactive) | 0.498 | 3.82 (inactive) | 1.76 (inactive) | 0.0964 (inactive) | 1.44 (inactive) | -1.05 | -1.15 (inactive) | -2.78 (inactive) | -2.6
COC(=O)[C@@]1(Cc2ccc(OC)cc2)[C@H]2c3cc(C(=O)N4CCCC4)n(CCO)c3C[C@H]2CN1C(=O)c1ccccc1 | 0.925 | -0.794 (inactive) | -0.14 (inactive) | 0.773 (inactive) | 1.41 (inactive) | 0.342 | 0.372 | -0.48 | 1.44 | -0.645 | -1.72 (inactive) | 0.399 | 2.85 (inactive) | 0.766 (inactive) | 1.66 (inactive) | 0.815 (inactive) | 0.604 | -0.0722 (inactive) | -2.96 (inactive) | -4.86
Cc1ccc(S[C@]2(C(=O)NC(C)C)CC(=O)N(Cc3cc(C(F)(F)F)cc(C(F)(F)F)c3)[C@@H]2c2ccc(CO)cc2)cc1 | 0.0368 | -0.523 (inactive) | 0.0139 (inactive) | 0.0655 (inactive) | 0.832 (inactive) | -1.18 | -0.121 | -1.86 | -1.78 | -0.621 | -0.16 (inactive) | -0.0252 | 2.96 (inactive) | 0.812 (inactive) | 0.497 (inactive) | 0.672 (inactive) | -0.768 | -0.00496 (inactive) | -0.242 (inactive) | 0.128
CC(C)N1C(=O)C[C@@](C(=O)O)(c2ccc([N+](=O)[O-])cc2)[C@H]1c1ccc(CO)cc1 | -0.0691 | 0.034 (inactive) | 1.17 (inactive) | 0.441 (inactive) | -0.303 (inactive) | -0.923 | -0.0288 | -0.254 | -0.0237 | -0.878 | 1.47 (inactive) | 0.188 | 3.45 (inactive) | 0.654 (inactive) | 0.415 (inactive) | 0.159 (inactive) | 0.126 | -2.39 (inactive) | 0.251 (inactive) | 1.02
CCCC=C(CCC)[C@@H](NP(=O)(c1ccccc1)c1ccccc1)c1ccc(-c2ccccc2)cc1 | 0.363 | -1.53 (inactive) | 0.892 (inactive) | 0.204 (inactive) | 1.24 (inactive) | 1.09 | 0.3 | 0.804 | 1.68 | -0.0804 | -1.61 (inactive) | 0.408 | 3.5 (inactive) | 0.766 (inactive) | -1.07 (inactive) | 0.96 (inactive) | -0.422 | -1.02 (inactive) | -1.94 (inactive) | 2.3
CCCC#C[Si](O[C@H](CC)c1cn([C@H](C)c2ccccc2)nn1)(C(C)C)C(C)C | 0.0759 | -0.746 (inactive) | -0.616 (inactive) | -0.621 (inactive) | -0.929 (inactive) | -0.121 | 0.143 | 0.575 | 0.95 | 0.275 | 2.53 (inactive) | 0.28 | 1.01 (inactive) | 1.05 (inactive) | -0.302 (inactive) | 0.357 (inactive) | 0.364 | 0.177 (inactive) | 0.00728 (inactive) | 0.7
CC[C@@H]1C=C(C(=O)O)[C@H](c2ccccc2)N1S(=O)(=O)c1ccc(C)cc1 | 0.0651 | -0.272 (inactive) | 0.853 (inactive) | -0.676 (inactive) | -0.0818 (inactive) | 0.0128 | -0.197 | 0.474 | 0.518 | -0.313 | -1.24 (inactive) | -0.0984 | 1 (inactive) | 0.72 (inactive) | -0.393 (inactive) | 0.512 (inactive) | -0.265 | 0.848 (inactive) | -0.114 (inactive) | -0.978
CS(=O)(=O)CCOC(=O)C1=CC(c2ccc(CO)cc2)=CC(C2CC2)N(Cc2sc3ccccc3c2Cl)C=C1C(=O)OCCS(C)(=O)=O (stereo not given) | -0.0091 | -4.22 (inactive) | -1.49 (inactive) | 1.8 (inactive) | -2.66 (inactive) | 1.95 | 0.0843 | 1.24 | 1.31 | 1.23 | -3.12 (inactive) | 0.141 | 13.8 (active) | 3.35 (inactive) | 0.239 (inactive) | 1.39 (inactive) | 0.044 | 0.932 (inactive) | 0.186 (inactive) | -0.935
